Compound activity: PubChem BioAssay, several laboratories
Most compounds without a hit are left out; they make up all but 4.5% or so of the library.
aSyn 5UTR inh – MLPCN primary screen, SNCA 5' untranslated region | 300,000 tested, 0.82% active | alpha-synuclein 5'UTR reporter, inhibitor activity | AID 1813, 2009 | inhibition, % (tested at 7.5 µM); in the data active means inhibition above about 60%;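 further: H4 neuroglioblastoma cells stably carrying SNCA 5'UTR luciferase fusion; 0% = DMSO wells and 100% = positive control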
Jurkat NFkB inh – inhibitors of induced NF-kB luciferase reporter, primary screen, TCR NF-kB activation inhibitor project, cell-based, luminescence, uHTS; Jurkat, PMA/ionomycin-induced NF-kB luciferase reporter; 330,000 tested, 0.53% active; inhibition, % at 4 µM; AID 435003, 2010; in the data active means inhibition above about 50%
Mdm2-MdmX inh – inhibitors of human Mdm2-MdmX association, primary screen, cell-based, luminescence, split luciferase, SaOS-2, uHTS; Protein Mdm4 (Homo sapiens) + E3 ubiquitin-protein ligase Mdm2 (Homo sapiens), …; SaOS-2 split-luciferase Mdm2/MdmX complementation; inhibition, % at 8 µM; 330,000 tested, 3% active; AID 485346, 2010;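 active means inhibition of at least 50% at 8 µM in the primary screen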
Target sequence (O15151 whole entry, looked up): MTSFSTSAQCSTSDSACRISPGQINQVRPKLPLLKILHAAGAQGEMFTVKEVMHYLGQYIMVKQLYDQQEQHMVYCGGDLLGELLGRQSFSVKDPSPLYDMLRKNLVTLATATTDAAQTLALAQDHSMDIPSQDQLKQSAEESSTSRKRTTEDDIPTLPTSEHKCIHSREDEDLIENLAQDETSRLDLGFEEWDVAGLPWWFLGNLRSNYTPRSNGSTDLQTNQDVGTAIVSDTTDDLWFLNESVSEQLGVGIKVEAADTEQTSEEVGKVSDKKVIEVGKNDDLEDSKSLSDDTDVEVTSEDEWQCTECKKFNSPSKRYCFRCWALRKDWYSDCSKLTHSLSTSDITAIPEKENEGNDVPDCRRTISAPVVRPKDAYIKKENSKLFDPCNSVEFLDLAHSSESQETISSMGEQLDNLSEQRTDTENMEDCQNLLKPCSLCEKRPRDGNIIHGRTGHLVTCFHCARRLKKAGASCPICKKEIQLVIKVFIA
Target sequence (Q00987 whole entry, looked up): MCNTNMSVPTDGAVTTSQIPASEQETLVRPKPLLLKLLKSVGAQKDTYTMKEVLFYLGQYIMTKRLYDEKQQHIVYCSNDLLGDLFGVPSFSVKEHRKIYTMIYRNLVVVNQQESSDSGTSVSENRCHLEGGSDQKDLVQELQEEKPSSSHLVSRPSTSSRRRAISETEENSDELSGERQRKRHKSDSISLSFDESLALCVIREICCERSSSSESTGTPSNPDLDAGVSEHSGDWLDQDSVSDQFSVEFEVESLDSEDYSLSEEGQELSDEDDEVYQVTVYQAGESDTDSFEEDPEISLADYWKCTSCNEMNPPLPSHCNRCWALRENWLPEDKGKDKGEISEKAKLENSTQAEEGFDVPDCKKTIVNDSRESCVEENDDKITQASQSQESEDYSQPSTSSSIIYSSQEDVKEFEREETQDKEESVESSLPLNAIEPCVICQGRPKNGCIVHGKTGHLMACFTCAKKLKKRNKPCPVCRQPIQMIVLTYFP
CSC inhib – cancer stem cell viability inhibitors, primary screen, luminescence; cancer stem cell-like cells viability; inhibition, % at 7.5 µM; 300,000 tested, 1.1% active; in the data active means inhibition above about 75%; tested in HMLE shEcad cells
697 NFkB inh – inhibitors of PMA/ionomycin-induced NF-kB reporter, 697 cells, primary screen, B-cell NF-kB inhibitor project, cell-based, luminescence, uHTS; 697 B-cell NF-kB luciferase reporter, 16 h; inhibition, % at 4 µM; 330,000 tested, 0.33% active; AID 435022, 2010; in the data active means inhibition above about 35%
Gli-Sufu antag – Gli-Sufu pathway antagonists, primary screen, luciferase luminescence, Sufu-KO-LIGHT cells, uHTS | 340,000 tested, 0.74% active | Sufu-KO-LIGHT fibroblasts, Gli luciferase reporter luminescence | inhibition, % at 5 µM | AID 588413, 2011;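 active means inhibition above about 55%, limit read from the data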;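 further: 0% = DMSO-treated cells and 100% = wells with medium but no cells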
Gli-Sufu confirm – Gli-SUFU pathway antagonists, confirmation, single concentration, luciferase luminescence, Sufu-KO-LIGHT cells. 2,500 tested, 40% active. AID 602428, 2012. inhibition, % at 5 µM. shares compounds with Gli-Sufu antag. Gli luciferase reporter;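 active means mean inhibition at 5 µM reaching about 45%, limit read from the data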;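 further: plate controls were DMSO-treated cells for no effect and wells lacking cells for full effect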
SufuKO cytotox – cytotoxicity in Sufu-KO-LIGHT cells, confirmation, cytotoxicity control for Gli-SUFU antagonist project, cell-based, ATP luminescence, single concentration; shares compounds with Gli-Sufu antag; cytotoxicity, % at 5 µM; 2,500 tested, 32% active; AID 651994, 2013;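 active means mean cytotoxicity at 5 µM above about 25%, limit read from the data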;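 further: cells exposed to compound overnight for roughly 16 to 18 hours; plate controls were DMSO wells with cells for no effect and medium without cells for full effect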
Wnt3a cs – Wnt3a reporter signal inhibition, confirmation, counter-screen for Gli-SUFU antagonist project, Wnt-LIGHT cells, luminescence, single concentration; inhibition, % at 6.25 µM; shares compounds with Gli-Sufu antag; 2,500 tested, 20% active; AID 651995, 2013; Wnt3a-driven luciferase reporter;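 active means mean inhibition above about 25%, limit read from the data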
* = called active by the depositor; . = no result shown.

SMILES	aSyn 5UTR inh	Jurkat NFkB inh	Mdm2-MdmX inh	CSC inhib	697 NFkB inh	Gli-Sufu antag	Gli-Sufu confirm	SufuKO cytotox	Wnt3a cs
CNCCCOc1ccc(C)cc1Br	13	9	-16	-16	-8	1	.	.	.
COc1ccc(C2CC(C(F)(F)F)n3nc(CO)c(Cl)c3N2)cc1OC (centres undefined)	-14	-7	16	-15	-23	92*	16	16	6
Cn1c(/C=C/c2ccc(Br)cc2)nc2ccccc2c1=O	-171	-83	-114	8	-53	-34	.	.	.
CSc1nc2ccc(Cl)cc2[nH]1	-50	1	-6	0	1	37	.	.	.
Cc1cc(/C=N/n2cnnc2)c(C)n1-c1ccc(OCc2ccccc2F)cc1	-82	-2	49	40	-64	60*	68*	27*	27*
Nc1nc2nccc(-c3cccnc3)n2n1	0	-20	8	.	8	95*	11	12	1
CCNC(=O)Nc1cc(S(=O)(=O)Nc2ccc(OC)cc2)ccc1N1CCOCC1	.	24	27	-13	-15	61*	61*	46*	24
CC(C)C(=O)N1CCN(c2ccccc2NC(=O)COc2ccccc2)CC1	-3	7	5	-6	-7	54	28	10	-22
COc1cc(C2C3=C(COC3=O)Oc3cc4c(cc32)OCO4)cc(OC)c1OC (centres undefined)	.	.	.	.	.	56*	57*	57*	13
O=c1ccc2ccc(O[C@@H]3O[C@H](CO)[C@@H](O)[C@H](O)[C@H]3O)c(O)c2o1	.	8	11	0	10	-2	.	.	.
O=C(CN(Cc1ccccc1)C(=O)CCC(=O)Nc1nccs1)NCC1CCCO1 (centres undefined)	8	-17	-6	.	22	50	14	7	8
CCOC(=O)c1ccccc1NC(=O)Cc1ccc(S(=O)(=O)N2CCCC2)s1	.	1	27	-9	0	0	.	.	.
O=C(Nc1ccc(NC(=O)c2cccc([N+](=O)[O-])c2)cc1)c1cccc([N+](=O)[O-])c1	-56	-20	-2	-6	-17	30	.	.	.
CCOC(=O)c1c(NC(=O)C(=O)N/N=C/c2ccccc2O)sc2c1CCCCC2	27	12	15	83*	-3	70*	75*	17	20
Cc1cc(NC(=O)CCN2C(=O)C3C4CCC(C4)C3C2=O)c(C)cc1Br (centres undefined)	15	4	20	-5	18	-2	.	.	.
COc1cc(NC(=O)COC(=O)CCOc2ccc(C)cc2)cc(OC)c1	4	9	30	-7	5	-2	.	.	.
CCCCCCC(C)OC(=O)c1ccccc1C(=O)O (centres undefined)	-1	-13	-19	-3	-2	9	.	.	.
COc1cc2ccc(=O)oc2c(O[C@@H]2O[C@H](CO)[C@@H](O)[C@H](O)[C@H]2O)c1O	13	11	-7	-12	13	3	22	6	-4
COC(CNC(=O)C(=O)Nc1cc2c3c(c1)CCN3C(=O)CC2)OC	20	-19	4	-2	-44	98*	25	-1	16
c1ccc(-c2noc(-c3ccccc3-c3ccccc3)n2)cc1	-7	-1	11	9	-11	-7	.	.	.
CCC(Oc1ccccc1F)C(=O)Nc1ccc2c(c1)n(C)c(=O)n2C (centres undefined)	19	7	19	2	-5	52	28	-2	7
CCOC(=O)Nc1ccc2c(c1)N(C(=O)CNC)c1ccccc1CC2	20	-5	14	3	4	51	8	-2	-14
COc1cccc(CN2CC(C(=O)NCCOc3ccccc3F)CCC2=O)c1 (centres undefined)	-5	0	0	4	-10	59*	36	15	-39
CCOC(=O)N1CCN(C(=O)CS(=O)(=O)Cc2nc(-c3ccccc3F)oc2C)CC1	-4	-5	8	-2	-38	57*	24	28*	-6
CCCOc1ccc(C(=O)Nc2nc(C)c(Cc3ccc4c(c3)OCO4)s2)cc1	-68	23	48	49	-41	-39	.	.	.
SMILES	aSyn 5UTR inh	Jurkat NFkB inh	Mdm2-MdmX inh	CSC inhib	697 NFkB inh	Gli-Sufu antag	Gli-Sufu confirm	SufuKO cytotox	Wnt3a cs
Cc1cc(NC(=O)c2c(Br)c(C)nn2C)no1	-21	-5	-18	-9	21	50	9	23	-8
Cc1cc(NC(=O)CCC(=O)N(CC(=O)NC2CCCC2)c2ccc(Cl)c(Cl)c2)no1	10	-14	17	.	-5	-12	.	.	.
O=C(c1ccccc1)c1ccc(OCCOCCN2CCN(Cc3ccccc3)CC2)cc1	15	13	15	24	4	68*	20	11	-38
COc1ccc(/C=N/NC(=O)CCc2c(C)n[nH]c2C)cc1O	11	12	6	2	-13	3	.	.	.
Cc1nc(C(=O)O)cc2c1[nH]c1ccccc12	1	16	6	-11	16	20	.	.	.
C#CCSc1nnc(-c2ccc(OC)cc2)o1	-266	-49	-133	-10	-123	-78	.	.	.
COc1cc(OC)c(CN2CCC(Cc3ccccc3)CC2)cc1Br	2	0	13	42	-10	53	23	21	-36
CC(C)N(CCCNC(=O)c1nn(C)c2c1CS(=O)(=O)c1ccccc1-2)Cc1ccccc1	19	-3	21	-13	-3	61*	24	18	-9
COC(=O)c1cc(S(=O)(=O)N2CCC(c3cc(OC)ccc3OC)C2)c[nH]1 (centres undefined)	-7	21	34	-14	-38	52	45	28*	5
O=C(O)c1ccc(Oc2ccc([N+](=O)[O-])cc2)c([N+](=O)[O-])c1	.	.	.	.	.	-10	.	.	.
O=C(CC(Cc1ccccc1)C(=O)O)Nc1cccc(C(F)(F)F)c1 (centres undefined)	7	9	16	-14	-4	54	13	11	-3
